Results as given in PubChem BioAssay (NCATS).
Results filed as inconclusive are left out. Active and inactive are the calls of the source. Calls come from the whole dose curve; as a rule, active = well fitted curve in the direction sought with a large enough effect; inconclusive = small, poorly fitted or top-dose-only effect, or another doubt; inactive = no such curve, though single readings can be large; an effect the other way counts as inactive or inconclusive.

Tests used:
[1] = biological target: Nuclear receptor subfamily 1 group I member 3 (Homo sapiens) (UniProt Q14994); experiment: Primary qHTS for antagonist of constitutive androstane receptor (CAR) against the NCATS DSHEA and TCM libraries (AID 1794836);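 note: HepG2 cells stably expressing hCAR with CYP2B6 luciferase reporter stimulated by CITCO; series mostly up to about 40 µM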
Outline: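 HepG2-CYP2B6-hCAR cells, attached 5 h, given compounds plus CITCO agonist […], incubated 24 h at 37 C. Luciferase luminescence read, multiplexed with CellTiter-Fluor viability (Ex/Em 405/540 nm).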

[2] = Viability counterscreen for antagonist of constitutive androstane receptor (CAR) against the NCATS DSHEA and TCM libraries (AID 1794837);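 note: compound exposure lasted 24 h before viability reading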
Outline: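 Fluorescence from CellTiter-Fluor reports live-cell protease activity in HepG2-CYP2B6-hCAR cells treated for 24 h with substances alongside 48 uM CITCO.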

[3] = Viability counterscreen for agonist of constitutive androstane receptor (CAR) against the NCATS DSHEA and TCM libraries (AID 1794838)
Outline: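 In agonist mode, PK11195 is added at 0.75 uM final to HepG2-CYP2B6-hCAR cells dosed with test substances. Cultures incubate 24 h at 37C before a protease-based fluorogenic viability readout.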

[4] = biological target: Nuclear receptor subfamily 1 group I member 3 (Homo sapiens) (UniProt Q14994); experiment: Primary qHTS for agonist of constitutive androstane receptor (CAR) against the NCATS DSHEA and TCM libraries (AID 1794839);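 note: HepG2 cells expressing human CAR with a CYP2B6 reporter plus PK11195 antagonist; luciferase reporter luminescence read with ONE-Glo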
Outline: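 Cells stably carrying hCAR and a CYP2B6 reporter (HepG2 background) are seeded and allowed 5 h to adhere. Substances at multiple concentrations are added alongside 0.75 µM PK11195, and luciferase signal is measured after 24 h.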

[5] = HepG2 viability counterscreen (readout 2: ATP content) against the NCATS DSHEA and TCM libraries (AID 1794840);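 note: HepG2 cells exposed to substances for about 24 h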
Outline: (§1)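 Cytotoxicity was assessed in HepG2 cells plated at 1,000 cells/well and exposed for about 24 hours to a concentration series. Protease activity and ATP content were measured sequentially in each well.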

[6] = HepG2 viability counterscreen (readout 1: protease activity) against the NCATS DSHEA and TCM libraries (AID 1794841);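 note: cells exposed to compounds for about 24 h before the protease read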
Outline: as §1

[7] = biological target: Glutathione peroxidase 1 (Homo sapiens) (UniProt P07203); experiment: Primary qHTS Assay for Inhibitors of Recombinant Selenoprotein Glutathione Peroxidase 1 (GPX1) (AID 1845191); note: nearly all actives have a fitted effect of over 65% in size
Outline: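 GR-coupled assay: compounds preincubated 30 min at room temperature with GPX1, then reaction started with CHP; final 10 nM GPX1, 1 mM GSH, 0.5 mM CHP, 0.5 mM NADPH, 100 nM GR, 0.01% BSA, pH 7.5 Tris buffer. NADPH fluorescence (340/450 nm) read at 0 and 15 min.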

[8] = biological target: Phospholipid hydroperoxide glutathione peroxidase GPX4 (Homo sapiens) (UniProt P36969); experiment: Primary qHTS Assay for Inhibitors of Recombinant Selenoprotein Glutathione Peroxidase 4 (GPX4) (AID 1845192); note: nearly all actives have a fitted effect of over 65% in size
Outline: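 GR-coupled assay: recombinant GPX4 preincubated 30 min with compound at room temperature; final 200 nM GPX4, 1 mM GSH, 0.5 mM cumene hydroperoxide, 0.5 mM NADPH, 100 nM GR, 0.01% BSA, pH 7.5 Tris. NADPH fluorescence (340/450 nm) read at 0 and 15 min.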

[9] = biological target: Metallo-beta-lactamase type 2 (Klebsiella pneumoniae) (UniProt C7C422); experiment: qHTS to identify inhibitors of the New Delhi Metallo-beta-lactamase (NDM): assay validation screen against the NCATS LOPAC Collection (AID 1794843);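 note: nitrocefin turnover by NDM-1 measured as 485 nm absorbance at plateau; series mostly up to about 38 µM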
Outline: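 Nitrocefin hydrolysis (50 uM substrate stock) by NDM-1, 2 nM final, was followed by 485 nm absorbance after compound preincubation; buffer was 50 mM HEPES pH 7.0, 1 uM ZnSO4, 0.01% Tween20.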

Measured: Potency

Chain of Glutathione peroxidase 1 (Homo sapiens) (P07203 whole entry, looked up): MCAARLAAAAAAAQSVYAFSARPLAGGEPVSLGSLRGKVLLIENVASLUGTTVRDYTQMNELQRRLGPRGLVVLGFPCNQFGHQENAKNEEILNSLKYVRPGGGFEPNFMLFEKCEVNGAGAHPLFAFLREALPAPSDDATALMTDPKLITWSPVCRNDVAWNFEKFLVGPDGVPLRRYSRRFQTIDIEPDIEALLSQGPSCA
Chain of Phospholipid hydroperoxide glutathione peroxidase GPX4 (Homo sapiens) (P36969 whole entry, looked up): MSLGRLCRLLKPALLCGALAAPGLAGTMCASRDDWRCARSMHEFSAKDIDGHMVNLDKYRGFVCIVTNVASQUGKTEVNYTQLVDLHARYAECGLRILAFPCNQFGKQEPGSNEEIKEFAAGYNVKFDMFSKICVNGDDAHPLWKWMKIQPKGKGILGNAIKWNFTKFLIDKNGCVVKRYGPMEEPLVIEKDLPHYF
Chain of Metallo-beta-lactamase type 2 (Klebsiella pneumoniae) (C7C422 whole entry, looked up): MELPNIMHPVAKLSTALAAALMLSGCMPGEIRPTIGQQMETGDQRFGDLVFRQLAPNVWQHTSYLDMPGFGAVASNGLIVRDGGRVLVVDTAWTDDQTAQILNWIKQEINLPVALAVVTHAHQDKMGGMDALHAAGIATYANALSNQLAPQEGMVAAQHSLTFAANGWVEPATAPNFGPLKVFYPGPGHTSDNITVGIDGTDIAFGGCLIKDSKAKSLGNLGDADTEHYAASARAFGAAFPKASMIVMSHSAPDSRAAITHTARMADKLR
Chain of Nuclear receptor subfamily 1 group I member 3 (Homo sapiens) (Q14994 whole entry, looked up): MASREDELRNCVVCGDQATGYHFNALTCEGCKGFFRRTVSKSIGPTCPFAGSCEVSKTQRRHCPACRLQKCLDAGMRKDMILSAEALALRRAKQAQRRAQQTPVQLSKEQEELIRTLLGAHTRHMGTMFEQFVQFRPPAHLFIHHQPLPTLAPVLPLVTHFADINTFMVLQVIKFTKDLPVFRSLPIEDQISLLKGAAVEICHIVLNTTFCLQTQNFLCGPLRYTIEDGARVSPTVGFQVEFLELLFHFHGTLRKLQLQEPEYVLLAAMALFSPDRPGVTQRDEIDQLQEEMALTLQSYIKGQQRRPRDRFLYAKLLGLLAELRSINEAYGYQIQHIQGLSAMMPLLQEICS

O=C/C=C/c1ccccc1
inactive: [1] | [2] | [3] | [4] | [5] | [6] | [7] | [8]

CCNC(=O)[C@H]1O[C@@H](n2cnc3c(N)ncnc32)[C@H](O)[C@@H]1O
inactive: [9] | [7] | [8]

Cc1cc([C@@H]2CCCN2C)on1
inactive: [9] | [7] | [8]
